Values joined by “and” are separate entries in the source; they are usually repeats but may differ in a detail not shown here. Equal entries are not always repeated. Active and inactive are the calls of the source.

The values that follow come from PubChem BioAssay.

In assay [1] the test system is Plasmodium falciparum Sir2 (PF13_0152, Sir2A). Briefly: Plasmodium falciparum Sir2A binding compounds – biochemical, small-molecule microarray, 635 nm fluorescence, primary screen (AID 1098).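 Also: score merges spot fluorescence intensity with its signal-to-noise ratio.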 The conditions noted are these: fluorescence 635 nm, higher = more signal.
Assay [2] can be described thus: probe aDKK1 binding to arrayed compounds – biochemical, biotinylated probe, 635/667 nm fluorescence, primary screen (AID 1099).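 Also: score merges 667nm spot fluorescence with signal to noise across triplicate slides.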 The conditions noted are these: small-molecule microarray, higher = more signal.
Assay [3] can be described thus: probe aCHRDL2 binding to arrayed compounds – biochemical, biotinylated probe, 635/667 nm fluorescence, primary screen (AID 1100). The conditions noted are these: small-molecule microarray, higher = more signal.
Assay [4] can be described thus: change in splice reporter luminescence, either direction, cell-based, HEK293, spliceosome inhibition project, primary screen (AID 1101).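 Also: HEK293 cells carrying a splicing-competent luciferase reporter gene; test concentration not given here.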 The conditions noted are these: HEK293 splicing luciferase reporter, 24 h, higher = more signal, called active from +8 up or from −8 down.
Assay [5] addresses Fibroblast growth factor 10 (Homo sapiens) (UniProt O15520). As to the kind of experiment: compounds binding fibroblast growth factor 10 – biochemical, small-molecule microarray, 635 nm fluorescence, primary screen (AID 1102). The following applies: FGF10 binding, fluorescence 635 nm, higher = more signal.
The subject of assay [6] is glycogen synthase kinase-3 (GSK3A per assay name; protocol says GSK3B). As to the kind of experiment: compounds binding glycogen synthase kinase-3 – biochemical, small-molecule microarray, 635 nm fluorescence, GSK3A, primary screen (AID 1103). Also: the record names both GSK3A and GSK3B. The following applies: fluorescence 635 nm, higher = more signal.
Assay [7] deals with Epidermal growth factor receptor (Homo sapiens) (UniProt P00533). As to the kind of experiment: compounds binding epidermal growth factor receptor – biochemical, small-molecule microarray, 635 nm fluorescence, primary screen (AID 1104).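 Also: score merges 667 nm emission intensity with spot signal to noise over triplicate slides.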 The conditions noted are these: EGFR binding, higher = more signal.
Chain of Epidermal growth factor receptor (Homo sapiens) (P00533 whole entry, looked up): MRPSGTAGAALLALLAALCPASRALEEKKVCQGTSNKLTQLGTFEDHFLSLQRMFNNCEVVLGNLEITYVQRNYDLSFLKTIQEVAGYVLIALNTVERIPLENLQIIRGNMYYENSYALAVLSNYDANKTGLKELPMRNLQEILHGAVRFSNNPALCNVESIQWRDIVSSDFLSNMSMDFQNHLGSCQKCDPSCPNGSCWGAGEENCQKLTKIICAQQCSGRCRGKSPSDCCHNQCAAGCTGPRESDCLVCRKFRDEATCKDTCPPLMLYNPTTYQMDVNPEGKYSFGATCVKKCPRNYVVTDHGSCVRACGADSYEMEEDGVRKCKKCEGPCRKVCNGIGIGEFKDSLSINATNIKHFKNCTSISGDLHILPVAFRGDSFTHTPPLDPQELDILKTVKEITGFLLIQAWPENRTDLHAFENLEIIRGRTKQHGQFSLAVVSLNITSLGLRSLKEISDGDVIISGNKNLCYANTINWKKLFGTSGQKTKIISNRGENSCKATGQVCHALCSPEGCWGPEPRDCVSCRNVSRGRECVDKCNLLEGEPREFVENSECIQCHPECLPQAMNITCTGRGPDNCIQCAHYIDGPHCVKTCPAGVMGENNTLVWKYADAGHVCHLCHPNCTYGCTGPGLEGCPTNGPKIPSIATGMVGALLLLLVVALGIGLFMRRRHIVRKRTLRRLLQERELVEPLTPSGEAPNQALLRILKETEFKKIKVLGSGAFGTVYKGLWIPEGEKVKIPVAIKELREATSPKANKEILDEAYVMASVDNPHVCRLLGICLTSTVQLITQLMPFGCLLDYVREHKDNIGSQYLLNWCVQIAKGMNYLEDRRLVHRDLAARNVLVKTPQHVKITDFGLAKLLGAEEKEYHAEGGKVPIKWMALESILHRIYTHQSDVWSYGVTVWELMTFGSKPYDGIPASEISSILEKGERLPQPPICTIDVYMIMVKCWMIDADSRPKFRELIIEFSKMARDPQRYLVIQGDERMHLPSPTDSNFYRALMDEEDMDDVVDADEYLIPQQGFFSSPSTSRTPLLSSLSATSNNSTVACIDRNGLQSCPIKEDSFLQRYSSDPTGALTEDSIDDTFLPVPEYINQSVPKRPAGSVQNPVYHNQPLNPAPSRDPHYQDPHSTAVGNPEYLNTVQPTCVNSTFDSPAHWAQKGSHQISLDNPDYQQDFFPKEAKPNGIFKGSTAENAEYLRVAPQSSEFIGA
Assay [8] deals with Follistatin-related protein 3 (Homo sapiens) (UniProt O95633). As to the kind of experiment: compounds binding follistatin-related protein 3 – biochemical, small-molecule microarray, 635 nm fluorescence, primary screen (AID 1105).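 Also: score merges emission near 667 nm and signal to noise per printed spot across three slides.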 The following applies: FSTL3 binding, higher = more signal.
Chain of Follistatin-related protein 3 (Homo sapiens) (O95633 whole entry, looked up): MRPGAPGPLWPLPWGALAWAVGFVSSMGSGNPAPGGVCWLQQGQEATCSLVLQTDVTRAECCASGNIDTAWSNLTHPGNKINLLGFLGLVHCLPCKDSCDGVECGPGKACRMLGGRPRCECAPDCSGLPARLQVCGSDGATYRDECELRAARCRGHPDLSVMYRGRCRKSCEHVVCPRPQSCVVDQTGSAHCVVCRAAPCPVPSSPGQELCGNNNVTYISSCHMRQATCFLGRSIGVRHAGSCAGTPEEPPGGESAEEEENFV
Assay [9] addresses Dickkopf-related protein 1 (Homo sapiens) (UniProt O94907). As to the kind of experiment: small molecules binding DKK1 protein – biochemical, small-molecule microarray, 635 nm fluorescence scan, primary screen (AID 1106).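 Also: score merges emission near 667 nm with signal to noise over three replicate slides.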 The conditions noted are these: higher = more signal.
Assay [10] has as its system Inhibin beta A chain (activin A). As to the kind of experiment: small molecules binding activin A – biochemical, small-molecule microarray, 635 nm fluorescence scan, primary screen (AID 1107).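 Also: mouse activin A protein probed at 4.33 µg/mL on printed slides; score merges bound-protein fluorescence near 667 nm with spot signal-to-noise.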 The conditions noted are these: INHBA, higher = more signal.
The subject of assay [11] is Human papillomavirus type 1a protein E7 (residues 44-93). Briefly: small molecules binding HPV E7 44-93 – biochemical, small-molecule microarray, residues 44-93, 635 nm fluorescence, primary screen (AID 1108).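 Also: E7 fragment applied at 1 µg/mL in TBST for 1 h at 4 C; score combines spot fluorescence with its signal to noise ratio.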 The conditions noted are these: fluorescence 635 nm, higher = more signal.
A short description of assay [12]: hepatitis C replication reporter changes, two-sided – Huh7 cells, luciferase reporter, HCV replication inhibitor project, primary screen (AID 1109).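 Also: huh7 hepatoma cells harbouring a luciferase neomycin HCV replicon reporter; luciferase luminescence as measure of HCV replicon replication; test concentration not given here.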 The following applies: Huh7 HCV replicon luciferase reporter, 48 h; higher = more signal. For orientation: In a reporter assay the amount or activity of a reporter protein is the signal.
The target of assay [13] is Left-right determination factor 2 (Homo sapiens) (UniProt O00292). As to the kind of experiment: small molecules binding LEFTY2 protein – biochemical, small-molecule microarray, 635 nm fluorescence scan, primary screen (AID 1110). The following applies: higher = more signal.
Chain of Left-right determination factor 2 (Homo sapiens) (O00292 whole entry, looked up): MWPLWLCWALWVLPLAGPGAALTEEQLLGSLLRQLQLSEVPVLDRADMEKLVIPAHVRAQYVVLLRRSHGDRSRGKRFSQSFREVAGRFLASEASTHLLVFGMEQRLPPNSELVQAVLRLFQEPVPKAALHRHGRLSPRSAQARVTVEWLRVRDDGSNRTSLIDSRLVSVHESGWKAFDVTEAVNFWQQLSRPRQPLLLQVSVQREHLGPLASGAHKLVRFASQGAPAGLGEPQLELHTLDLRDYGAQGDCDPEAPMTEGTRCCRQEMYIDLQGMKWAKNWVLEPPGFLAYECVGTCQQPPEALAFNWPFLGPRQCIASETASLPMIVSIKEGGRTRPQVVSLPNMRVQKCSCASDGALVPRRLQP
In assay [14] the target is Calmodulin-1 (Homo sapiens) (UniProt P0DP23). Briefly: small molecules binding calmodulin-1 with EGTA – biochemical, small-molecule microarray, Cy5-labelled CALM1, profiling panel (AID 1111).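 Also: labelled calmodulin applied in Tris saline Tween buffer holding calcium plus EGTA and DTT.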 The conditions noted are these: Cy5-CALM1 binding fluorescence, higher = more signal.
Assay [15] has the same target. As to the kind of experiment: small molecules binding Ca-loaded calmodulin-1 – biochemical, small-molecule microarray, Cy5-labelled CALM1, plus calcium, artefact control for SMM control-protein annotation, profiling panel (AID 1112).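 Also: score merges spot fluorescence with signal to noise from triplicate slides.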 The conditions noted are these: Cy5-CALM1 binding fluorescence, higher = more signal.
A short description of assay [16]: probe aWnt5a binding to arrayed compounds – biochemical, biotinylated probe, 635/667 nm fluorescence, primary screen (AID 1113).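 Also: score merges 667 nm fluorescence intensity with signal-to-noise per printed feature.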 The conditions noted are these: small-molecule microarray, higher = more signal.
Assay [17] can be described thus: probe aShh binding to arrayed compounds – biochemical, biotinylated probe, 635/667 nm fluorescence, primary screen (AID 1114).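 Also: probe is biotin-labelled aShh protein from a stem cell growth factor screen; measures binding of labelled protein to compounds printed on the slide; score merges feature fluorescence at 667 nm with signal-to-noise.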 The following applies: small-molecule microarray, higher = more signal.
A short description of assay [18]: probe aNog binding to arrayed compounds – biochemical, biotinylated probe, 635/667 nm fluorescence, primary screen (AID 1115).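 Also: probe is biotinylated aNog protein used at 0.15 µg/mL for 1 h at 4 C; z-score combines 667 nm fluorescence of each spot with its signal to noise.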 The conditions noted are these: small-molecule microarray, higher = more signal.
The target of assay [19] is Torsin-1A-interacting protein 1 (Homo sapiens) (UniProt Q5JTV8). Briefly: compound microarray binding of lysate hLAP1 – cell lysate, small-molecule microarray, COS7 lysate, 635/667 nm fluorescence, primary screen (AID 1116). The following applies: 635 nm fluorescence, higher = more signal.
Chain of Torsin-1A-interacting protein 1 (Homo sapiens) (Q5JTV8 whole entry, looked up): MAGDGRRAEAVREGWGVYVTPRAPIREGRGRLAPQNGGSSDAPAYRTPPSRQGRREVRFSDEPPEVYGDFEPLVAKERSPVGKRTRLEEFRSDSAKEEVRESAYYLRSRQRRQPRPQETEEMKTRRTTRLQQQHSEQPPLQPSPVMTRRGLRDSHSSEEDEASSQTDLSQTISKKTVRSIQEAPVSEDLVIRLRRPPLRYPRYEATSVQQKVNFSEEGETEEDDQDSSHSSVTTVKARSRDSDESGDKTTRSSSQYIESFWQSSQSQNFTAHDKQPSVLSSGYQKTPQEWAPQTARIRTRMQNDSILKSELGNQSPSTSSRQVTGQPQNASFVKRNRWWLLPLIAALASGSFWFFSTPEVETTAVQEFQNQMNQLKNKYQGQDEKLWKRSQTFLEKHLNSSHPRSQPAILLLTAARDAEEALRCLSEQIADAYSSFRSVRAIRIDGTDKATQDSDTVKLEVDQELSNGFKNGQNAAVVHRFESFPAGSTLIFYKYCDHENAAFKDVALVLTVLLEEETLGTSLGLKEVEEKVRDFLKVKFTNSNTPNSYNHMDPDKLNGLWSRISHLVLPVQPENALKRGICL
In assay [20] the target is Alpha-bungarotoxin (Bungarus multicinctus) (UniProt P60615). Briefly: compounds binding labelled alpha-BTX control protein – biochemical, small-molecule microarray, Alexa647 label, 635/667 nm fluorescence, artefact control for SMM control protein annotation, profiling panel (AID 1117). The conditions noted are these: alpha-BTX-A647 binding fluorescence, higher = more signal.
Chain of Alpha-bungarotoxin (Bungarus multicinctus) (P60615 whole entry, looked up): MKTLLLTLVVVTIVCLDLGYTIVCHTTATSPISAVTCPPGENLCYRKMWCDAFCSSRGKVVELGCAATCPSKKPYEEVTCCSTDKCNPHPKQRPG

Chain of Fibroblast growth factor 10 (Homo sapiens) (O15520 whole entry, looked up): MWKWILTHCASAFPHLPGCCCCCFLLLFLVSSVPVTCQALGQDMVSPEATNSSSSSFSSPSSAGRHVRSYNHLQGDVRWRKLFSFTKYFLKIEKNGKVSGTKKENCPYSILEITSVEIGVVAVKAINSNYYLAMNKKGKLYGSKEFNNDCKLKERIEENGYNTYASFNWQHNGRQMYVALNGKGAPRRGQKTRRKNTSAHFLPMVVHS
Chain of Dickkopf-related protein 1 (Homo sapiens) (O94907 whole entry, looked up): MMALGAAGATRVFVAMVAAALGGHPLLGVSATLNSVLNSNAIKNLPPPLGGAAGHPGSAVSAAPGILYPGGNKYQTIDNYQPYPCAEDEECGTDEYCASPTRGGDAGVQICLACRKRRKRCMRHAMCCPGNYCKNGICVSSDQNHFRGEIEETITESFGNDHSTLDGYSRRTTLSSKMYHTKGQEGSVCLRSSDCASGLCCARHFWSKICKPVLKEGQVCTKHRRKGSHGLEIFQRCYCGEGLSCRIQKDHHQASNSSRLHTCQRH

Take `CC(CO)N1C(=O)[C@@H]2C3C(=O)OCCC=C[C@H]3OC23C=CCN(c2ccc4ccccc4c2)C(=O)[C@@H]13` (stereo not given in full): the composite z-score was 0.971 and 0.0013 in [1]; 0.0565 and -0.627 in assay [2]; 0.691 and -0.64 in [3]; -0.773 and -0.238 in [5]; -0.236 and -0.0124 in [6]; -1.06 and -0.897 in [7]. The composite z-score in assay [8] is -0.352 and 0.329; in assay [9], -1.6 and -0.929; in assay [10], 0.665 and 0.142; in [11], 1.24 and -0.698; in [13], -1.21 and 0.0157; in [14] it was -0.482 and -1.21. Further, the composite z-score is 0.0293 and -1.1 in assay [15]; -0.203 and -0.183 in assay [16]; 0.0141 and -0.824 in assay [17]; 0.304 and -0.61 in assay [18]; 2.61 and 1.05 in assay [19]; -0.69 and -0.343 in assay [20]. The z-score is 0.132 (inactive) and 0.555 (inactive) in assay [4]; -0.466 and -0.213 in [12].

For the compound `CO[C@@H]1COC(=O)[C@H](Cc2ccccc2)NC(=O)CC=C[C@@H](C)[C@H](OC)COC(=O)[C@@H](C)NC(=O)CC=C[C@H]1C`, the composite z-score in assay [1] is 1.58 and 0.899; in assay [2], -0.447 and -0.987; in [3] it was -1.06 and -1.37; in assay [5], 0.497 and 0.956; in assay [6], 1.07 and 0.496; in [7], 0.882 and 0.64. The composite z-score in [8] is 1.29 and 0.876; in [9], 0.696 and 1.67; in [10] it was 1.42 and 0.336; in [11] it was 0.946 and 0.026; in assay [13] it was 0.79 and 0.972; in assay [14], -0.913 and -0.79. The composite z-score is -1.89 and -1.85 in assay [15]; -0.1 and -0.22 in [16]; -0.362 and -0.102 in [17]; -0.201 and -0.278 in assay [18]; 0.596 and -0.19 in assay [19]; -0.527 and -0.862 in [20]. In addition, the z-score in [4] was -1.14 (inactive) and -1.29 (inactive); in assay [12], -0.198 and 0.903.

`O=C(NN=C1C[C@@H](O)[C@@H](O)[C@@H]2[C@@H]3C(=O)N(Cc4ccc5c(c4)OCO5)C(=O)[C@@H]3CC[C@H]12)OCc1ccccc1`: the composite z-score is -0.345 in assay [1]; 0.118 in assay [2]; 0.298 in assay [3]; -0.464 in assay [5]; -1.2 in [6]; -0.0036 in assay [7]. For the same compound, the composite z-score in assay [8] is -0.904; in assay [9], -1.57; in assay [10], -2.22; in [11] it was -0.984; in assay [13] it was 0.227; in assay [14], -0.643. For the same compound, the composite z-score is -1.29 in [15]; 0.0718 in [16]; 0.0796 in assay [17]; -0.363 in assay [18]; -0.842 in [19]; -0.394 in assay [20]. The z-score in assay [4] was 0.0692 (inactive); in assay [12], 0.401.

Consider `C=CCN(C(=O)C(c1cccs1)N(CCOCCO)C(=O)/C=C\C(=O)O)C(C)(C)C` (stereo not given), for which the composite z-score in assay [1] is -1.45 and 1.17; in assay [2], -0.214 and -0.188; in assay [3], 0.336 and 0.718; in assay [5], -1.34 and -1.24; in [6], -1.46 and -0.651; in assay [7], -1.21 and -0.944. The composite z-score in assay [8] was -1.64 and -1.94; in assay [9], -2.14 and -2.17; in [10], -0.96 and -1.53; in assay [11], -1.34 and -0.3; in assay [13], -2.67 and -2.46; in assay [14], -1.36 and -0.361. For the same compound, the composite z-score in assay [15] is -0.183 and 0.48; in assay [16], -0.154 and -0.239; in assay [17], -0.174 and 0.151; in assay [18], -0.0689 and 0.106; in assay [19] it was 0.17 and -0.417; in assay [20], -2.22 and -0.34. In addition, the z-score in assay [4] is -0.0364 (inactive) and 0.0433 (inactive); in [12], 0.399 and -0.274.

With `C=CC[C@@H](O)c1ccc(OCCO)cc1`, the composite z-score in [1] was 0.153 and 0.572; in assay [2], -0.458 and -0.292; in [3], 0.644 and 0.889; in [5] it was -0.906 and -0.929; in assay [6] it was 0.512 and -0.567; in [7], -0.798 and -1.61. Also, the composite z-score in [8] is 0.132 and -0.565; in assay [9], -0.751 and -1.58; in assay [10], -0.911 and -1.46; in assay [11] it was -1.68 and -0.85; in assay [13] it was -0.301 and -1.81; in assay [14] it was -1 and -1.27. Further, the composite z-score in assay [15] was -0.166 and -0.74; in assay [16], -0.184 and -0.247; in [17] it was -0.138 and -0.0626; in assay [18], -0.435 and -0.201; in assay [19], 0.141 and -0.598; in assay [20], -0.416 and 1.32. Besides, the z-score in assay [4] is -1.87 (inactive) and -2.09 (inactive); in [12], 1.71 and 1.54.
